# Compounds with a hit are over-represented: about 19% of the library has one in this group of screens.
# HT1080 IDH1KD tx: qHTS for induction of synthetic lethality in tumor cells producing 2HG: qHTS for the HT-1080-IDH1KD cell line; HT-1080 IDH1 knockdown viability, ATP luminescence, 48 h; Potency, µM (highest dose often 46.1 µM), without a hit: top-dose activity, negative = toxicity, usual class: cytotoxic; 360,000 compounds, 2% hits; AID 686971, 2013;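 also: 0% = DMSO wells and -100% = cell-free medium wells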
#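 After a 2 h attachment period, IDH1KD HT-1080 cells took pin-transferred compound for 48 h at 37 °C; ATP-based luminescence after 10 min room-temperature reagent incubation reported viability.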
# TDP1 cell noCPT: qHTS for Inhibitors of human tyrosyl-DNA phosphodiesterase 1 (TDP1): qHTS in cells in absence of CPT; DT40 Tdp1-/- hTDP1 cells, no CPT, ATP luminescence, 48 h; Potency, µM (top dose mostly 46.2 µM), inactives show at the top dose activity change, negative = growth inhibition, actives largely listed as inhibitors; 420,000 compounds, 15% hits; also: nearly all actives have a fitted effect of over 55% in size
#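 Growth of hTDP1-complemented DT40 Tdp1-knockout cells is measured by ATP luminescence after at least 48 hr compound exposure at 37 °C, with DMSO substituting for the 20 nM CPT used in the parallel screen.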
# KB-3-1 cytotox: qHTS assay for MDR1-selective chemotherapeutics: Primary screen using the parental adenocarcinoma cell KB-3-1; KB-3-1 viability, CellTiter-Glo ATP luminescence, 72 h; Potency, µM (doses to about 46.1 µM), most hits filed as cytotoxic; 400,000 compounds, 1.4% hits; AID 1347075, 2019; also: nearly all actives have a fitted effect of over 60% in size
#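 Parental KB-3-1 viability, qHTS format: 72 h compound exposure, 37 °C; CellTiter-Glo; media-only wells and DMSO plates as controls; concentration-effect fits on corrected data.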
# HT1080NT lethal: qHTS for induction of synthetic lethality in tumor cells producing 2HG: qHTS for the HT-1080-NT fibrosarcoma cell line; Potency, µM (doses to about 46.1 µM), inactives show top-dose activity, negative = less viability, usual class: cytotoxic; HT-1080-NT fibrosarcoma viability, CellTiter-Glo ATP luminescence, 48 h; 360,000 compounds, 1.6% hits;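 also: NT is the 2HG producing partner of a matched IDH1 knockdown line; 0% = DMSO-treated cells and -100% = media-only wells without cells; nearly all actives have a fitted effect of over 55% in size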
#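 HT-1080-NT fibrosarcoma cells (2HG-overproducing), 750 cells/well in RPMI with 5% FBS, dosed after 2 h and incubated 48 h at 37C. CellTiter-Glo luminescence normalized to DMSO and no-cell wells; concentration-response curves fitted and classed.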
# DT40 TDP1 CPT: qHTS for Inhibitors of human tyrosyl-DNA phosphodiesterase 1 (TDP1): qHTS in cells in presence of CPT. chicken DT40 Tdp1-/-;hTDP1 cells + 20 nM CPT, ATP luminescence, 48 h. Potency, µM (highest dose often 46.2 µM), for inactives: at the highest dose activity change, negative = growth inhibition, actives largely listed as inhibitors. 420,000 compounds, 12% hits. AID 686979, 2013; also: nearly all actives have a fitted effect of over 55% in size
#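 Cell growth measured by CellTiter-Glo luminescence after a minimum 48 h, 37 C compound exposure with 20 nM CPT in Tdp1-knockout DT40 cells stably expressing hTDP1, seeded 400/well; qHTS titration format.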
# KB-V1 MDR tox: qHTS assay for MDR1-selective chemotherapeutics: Primary screen using the drug-selected MDR subline cells KB-V1; Potency, µM (highest dose often 46.1 µM), actives largely listed as cytotoxic; KB-V1 MDR cells viability, CellTiter-Glo, 72 h; 400,000 compounds, 3.4% hits; AID 1347076, 2019; also: nearly all actives have a fitted effect of over 60% in size
#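 Luminescent ATP read-out (CellTiter-Glo, 10 min) measures survival of drug-selected KB-V1 MDR cells after 72 h, 37 degrees C compound exposure. Medium: phenol-red-free DMEM, 10% FBS. Values from fitted concentration-response curves.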
# Numbers without * were called inactive; i = inactive; ? = inconclusive; · = no result given; ! = a repeat was not active; [ ] = dose if it differs, or a comment. Calls follow the shape of the dose curve; as a rule, active = well fitted curve in the direction sought with a large enough effect; inconclusive = small, poorly fitted or top-dose-only effect, or another doubt; inactive = no such curve, though single readings can be large; an effect the other way counts as inactive or inconclusive. Unless noted, % is scaled to controls: 0 for no effect and ±100 for the full control effect; potency is read from the fitted curve at half-maximal effect.
SMILES,HT1080 IDH1KD tx,TDP1 cell noCPT,KB-3-1 cytotox,HT1080NT lethal,DT40 TDP1 CPT,KB-V1 MDR tox
Clc1nc(CN2CCOCC2)nc2sc3c(c12)CCC3,-1.7%,1.3%,i,13.7%,9.6%,i
COc1ccccc1-c1cccc2nccn12,2.5%,-14.9%,i,4.0%,?,i
CCCOc1ccc(CN2C(=O)C(=O)c3cccc(C)c32)cc1,·,1.84µM*,·,·,1.3µM*,·
COc1ccc(CNC(=O)C(C)N2Cc3ccccc3C2=O)cc1 (centres undefined),·,-20.2%,i,·,-3.3%,?
CC(=O)N1CCc2c(sc(NC(=O)c3ccc4c(c3)OCCO4)c2C#N)C1,11.6µM*,3.66µM*,?,18.4µM*,4.11µM*,?
Cc1ccc(OCCCN2C(=O)C(=O)c3cccc(C)c32)cc1,-3.0%,14.6µM*,i,2.0%,7.31µM*,i
COc1ccc(CN2C(=O)C(CC(=O)NCCCCc3ccccc3)CC(C(=O)N(C(C)C)C(C)C)=C2C)cc1 (centres undefined),-8.7%,11.6µM*,i,-1.9%,13µM*,i
O=C(NC1CCCC1)c1ccc(CSc2nc3cccnc3n2Cc2ccccc2F)cc1,·,20.6µM*,i,·,?,i
CC1CCN(Cc2nc(Cl)c3c4c(sc3n2)CCC4)CC1,7.5%,13µM*,i,5.7%,18.4µM*,?
CC(C)(C)c1cc(C(=O)NCc2ccccc2)ccn1,-16.9%,?,i,-5.3%,13µM*,?
Cc1ccc(CN2C(=O)CSC(C)C2=O)cc1 (centres undefined),-1.6%,3.2%,i,3.4%,33.6%,i
Cc1cccc(N2CC(C(=O)NCCC3=CCCCC3)CC2=O)c1C (centres undefined),1.2%,?,i,-3.7%,?,i
Cc1c(NC(=O)c2ccc(N(Cc3ccccc3)S(C)(=O)=O)cc2)c(=O)n(-c2ccccc2)n1C,19.9%,-19.2%,i,17.1%,3.2%,i
OC(c1ccc(Cl)cc1)c1ncc(-c2cccc(F)c2)[nH]1 (centres undefined),?,?,i,?,?,i
O=S1(=O)N=C(N/N=C/c2ccccn2)c2ccccc21,?,?,i,-21.5%,?,?
O=C(CSc1ccc(Cl)cc1)c1ccco1,-19.8%,23.1µM*,i,1.7%,16.4µM*,i
CCOC(=O)C1CN(S(C)(=O)=O)c2cc(CC(=O)OC)ccc2O1 (centres undefined),13.6%,10.5%,i,10.8%,7.9%,i
CC(C)c1ccc(NC(=O)Cc2ccc(NC3=NC4CS(=O)(=O)CC4S3)cc2)cc1 (centres undefined),-0.6%,9.2%,i,4.9%,20.9%,i
Cc1ccc(C)c(CN2C(=O)c3ccccc3S(=O)c3ccc(C(=O)NCCC4=CCCCC4)cc32)c1 (centres undefined),·,16.4µM*,i,·,14.6µM*,i
CN(Cc1ccccc1)C(=O)C1CCN(S(=O)(=O)c2ccc3nc4c(c(C(=O)O)c3c2)CCCC4)CC1,4.6%,-1.5%,i,3.7%,-1.2%,i
CCCCN1C(=O)C(CC(=O)NCCCN(C)C)CC(C(=O)N(C)C)=C1C (centres undefined),2.8%,-5.6%,i,-0.7%,0.9%,i
CCOc1ccc(-c2nc(CSCC(=O)NC3CCN(Cc4ccccc4)CC3)c(C)o2)cc1,?,?,i,-27.9%,23.1µM*,?
CC1=CC(C)(C)[N+](C)=CN1c1ccccc1,25.2%,?,i,1.5%,-4.6%,i
Cc1nc(C)n(CC(=O)N2CCOc3ccc(CN4CCN(C)C[C@@H]4c4ccccc4)cc3C2)n1,·,-16.2%,·,·,-8.8%[9.04 µM],·
CCOc1ccccc1-n1nnc(-c2nc(-c3ccccc3)no2)c1N,·,-24.1%,·,·,1.5%,·
SMILES,HT1080 IDH1KD tx,TDP1 cell noCPT,KB-3-1 cytotox,HT1080NT lethal,DT40 TDP1 CPT,KB-V1 MDR tox
Cc1ccc(S(=O)(=O)N2CCOCC2)cc1C(=O)NCCc1ccc(Cl)cc1,-7.0%,?,i,?,-10.1%,i
CCN(CC)C1CCN(C(=O)c2cnn(-c3nccc(-c4ccccc4OC)n3)c2-c2ccco2)C1 (centres undefined),·,-24.6%,·,·,-1.9%[9.04 µM],·
O=C(NCc1ccccc1)c1cccc(NC(=O)C2CC2)c1,-1.4%,-18.2%,i,3.7%,-4.4%,i
Cc1cccc(N(CC(=O)NCCSCc2ccc(Cl)cc2)S(C)(=O)=O)c1C,·,25.9µM*,i,·,18.4µM*,i
O=C(CSc1nnc(SCc2ccccc2)s1)N/N=C/c1c(Cl)cccc1Cl,-10.2%,?,i,-5.0%,?,?
COC(Cn1c2c(c3cc(C)ccc31)CCCC2NCc1ccccc1)OC (centres undefined),-10.3%,14.6µM*,i,-4.1%,?,?
CCOC(=O)C(CC)Sc1ccc2nnc(-c3cccnc3)n2n1 (centres undefined),-7.5%,?,i,-5.0%,14.1µM*!,?
O=C(NCc1ccco1)c1cccc(-c2cncc3nccn23)c1,16.5%,-22.5%,i,?,?,i
CSCCC(C(=O)Nc1c(C)cccc1C)n1c(-c2cnc(C)cn2)nc2ccccc21 (centres undefined),-0.9%,16.4µM*,i,-13.5%,?,?
COc1ccc(CNC(=O)c2ccc3c(c2)N=C(C)c2c(C)ccc(C)c2S3)cc1,·,·,4.61µM*,·,·,1.84µM*
COc1ccc(/C=C(/CC(=O)NCc2ccc(Cl)cc2)c2nc3ccccc3s2)cc1,-9.3%,-28.1%,i,7.0%,?,10.3µM*
C=CCSc1nsc(NC(=O)Nc2ccc(F)cc2)n1,2.91µM*,3.26µM*,?,16.4µM*,18.4µM*,20.6µM*
CCOc1cc2c(cc1O)CCC1C2CCC2(C)C(O)CCC12 (centres undefined),?,0.206µM*,?,?,0.259µM*,?
Cc1cc(C)c2c(CC(=O)Nc3ccc(S(=O)(=O)Nc4nc(C)cc(C)n4)cc3)coc2c1,·,?,i,·,?,i

# Source: PubChem
